Holding throughout (conditions): concentration: 1 μM, replicates: in singlicate; n = 1
Assay [1] has as its system PLK2.
For assay [2], the system named is PLK3.
In assay [3] the test system is PLK4.
Assay [4] concerns PRKCD.
The test system of assay [5] is PRKCE.
The test system of assay [6] is PRKCH.
Assay [7] deals with PRKCI.
The subject of assay [8] is PRKCQ.
Assay [9] has as its system PRKD1.
Assay [10] has as its system PRKD2.
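Further: KINOMEscan kinase panel screen.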

`COc1cccc(C(=O)Nc2cccc(Oc3ccc4nc(NC(=O)C5CC5)cn4n3)c2)c1`: the “%Inh” value turned out to be 0% in assay [1]; 14% in assay [2]; 5% in assay [3]; 25% in assay [4]; 0% in [5]; 0% in assay [6]. The “%Inh” value in assay [7] is on record as 40%; in [8], 0%; in [9], 0%; in [10], 44%.
In the case of `Cl.Cl.NCC(NCc1ccc(-c2ccnc3[nH]ccc23)s1)c1ccccc1` (stereo not shown) [GSK1321565], the “%Inh” value in assay [1] was determined as 5%; in [2] it was 0%; in assay [3] it was 49%; in assay [4] it was 91.1%; in assay [5] it was 84%; in assay [6] it was 85%. The “%Inh” value is listed as 0% in assay [7], 55% in assay [8], 0% in assay [9] and 21% in [10].
For the compound `O=C(Nc1ccccc1F)NC1CCN(c2ccnc(Nc3ccc(F)cc3)n2)CC1` [GSK1379800], the “%Inh” value in assay [1] is reported as 0%; in [2] it was 0%; in assay [3] it was 0%; in [4], 0%; in assay [5] it was 2%; in assay [6], 0%. In addition, the “%Inh” value stood at 18% in [7], 0% in assay [8], 0% in assay [9] and 2% in [10].
`O=C(Nc1cccc(-c2nn3ccccc3c2-c2ccnc(Nc3cccc(F)c3)n2)c1)c1c(F)ccc(F)c1Cl` [GSK357952]: the “%Inh” value in assay [1] is recorded as 0%; in [2], 2%; in assay [3], 0%; in assay [4] it was 8%; in assay [5], 0%; in [6] it was 31%. Besides, the “%Inh” value in assay [7] is reported as 0%; in assay [8], 38%; in [9], 21%; in assay [10], 0%.
As for `Cc1ccc(S(=O)(=O)Nc2ccc(Nc3nccc(Nc4cccc5[nH]ncc45)n3)cc2)cc1` [GSK581271], the “%Inh” value is 0% in assay [1]; 0% in assay [2]; 1% in [3]; 0% in assay [4]; 0% in assay [5]; 0% in assay [6]. For the same compound, the “%Inh” value in assay [7] came to 7%; in assay [8], 0%; in assay [9], 0%; in assay [10] it was 0%.
For the compound `Oc1cc(Nc2ccnc3cc(I)ccc23)ccc1F` [GW552771], the “%Inh” value in [1] is reported as 0%; in [2], 0%; in [3], 0%; in assay [4] it was 0%; in [5] it was 3%; in assay [6], 13%. Moreover, the “%Inh” value in [7] turned out to be 30%; in [8], 0%; in assay [9] it was 45%; in [10], 30%.
`Nc1ncc(-c2cccnc2)c2scc(-c3ccc4c(c3)CCN4C(=O)Cc3ccccc3)c12` [GSK683281]: the “%Inh” value amounted to 0% in assay [1]; 0% in assay [2]; 15% in assay [3]; 25% in [4]; 0% in assay [5]; 33% in [6]. The “%Inh” value in assay [7] is 33%; in [8], 14%; in assay [9], 23%; in assay [10], 73%.
For the compound `CCn1c(-c2nonc2N)nc2c(C#CC(C)(C)O)nc(OC[C@H](N)c3ccccc3)cc21` [GSK943949], the “%Inh” value in assay [1] amounted to 0%; in assay [2] it was 0%; in assay [3], 19%; in assay [4], 96.2%; in [5], 75%; in [6], 97.9%. The “%Inh” value in [7] was 20%; in assay [8], 82%; in [9], 7%; in assay [10], 17%.
As for `Cn1cc(-c2[nH]c3cc(NC(=O)[C@H](N)C4CCCCC4)cc4c3c2C=NNC4=O)cn1`, the “%Inh” value in assay [1] is listed as 68%; in assay [2], 36%; in [3], 99.9%; in assay [4] it was 45%; in assay [5], 79%; in assay [6], 53%. For the same compound, the “%Inh” value came out at 59% in [7], 78% in [8], 0% in assay [9] and 0% in [10].
Take `COc1cc(Nc2nccc(N3CCC(NC(=O)c4cc5ccccc5s4)C3)n2)cc(OC)c1OC` (stereo not shown) [GSK1379760]: the “%Inh” value in [1] is recorded as 0%; in [2], 14%; in assay [3], 0%; in assay [4], 7%; in assay [5] it was 14%; in assay [6] it was 5%. In addition, the “%Inh” value was found to be 7% in assay [7], 3% in [8], 0% in [9] and 23% in assay [10].
On to `Cc1cccc(NC(=O)Nc2ccc(Oc3ncnc4ccn(C)c34)cc2)c1`, for which the “%Inh” value in assay [1] turned out to be 0%; in assay [2], 3%; in [3] it was 0%; in [4], 0%; in assay [5] it was 7%; in [6] it was 0%. Further, the “%Inh” value in [7], in [8], in [9] and in assay [10] was 0% each time.
On to `Cl.Cl.NCC(C(=O)Nc1cc(Br)c(-c2ccnc3[nH]ccc23)s1)c1ccccc1` (stereo not shown) [GSK1269851], for which the “%Inh” value in assay [1] amounted to 16%; in assay [2] it was 2%; in assay [3], 0%; in assay [4] it was 70%; in assay [5] it was 58%; in assay [6], 63%. Further, the “%Inh” value is 26% in assay [7], 73% in [8], 0% in [9] and 0% in assay [10].
For the compound `NCCCC(NC(=O)c1cc(Br)c(-c2ccnc3[nH]ccc23)s1)c1ccccc1.O=C(O)C(F)(F)F.O=C(O)C(F)(F)F` (stereo not shown) [GSK1287544], the “%Inh” value in [1] worked out at 14%; in assay [2], 0%; in assay [3] it was 0%; in [4], 95.6%; in [5], 92.5%; in [6] it was 94.7%. In addition, the “%Inh” value in [7] was found to be 31%; in assay [8], 75%; in assay [9], 29%; in [10], 36%.
On to `O=C(NC1CCN(c2ccnc(Nc3ccc(F)cc3)n2)C1)c1cc2ccccc2s1` (stereo not shown) [GSK1379716], for which the “%Inh” value in assay [1] was found to be 0%; in assay [2] it was 0%; in assay [3], 1%; in assay [4], 0%; in [5], 2%; in assay [6] it was 30%. Moreover, the “%Inh” value was found to be 15% in assay [7], 16% in assay [8], 21% in [9] and 28% in assay [10].
On to `Cc1occc1-c1ncc(OC[C@@H](N)Cc2c[nH]c3ccccc23)cc1-c1ccc2[nH]nc(C)c2c1.O=C(O)C(F)(F)F` [GSK682037], for which the “%Inh” value in assay [1] was determined as 0%; in assay [2], 0%; in assay [3], 0%; in assay [4], 100%; in assay [5] it was 99.8%; in [6], 97.5%. Also, the “%Inh” value in assay [7] is 28%; in assay [8], 97.7%; in [9], 90%; in [10] it was 99.6%.
As for `COC(=O)Nc1nc2ccc(Oc3ccc(NC(=O)Nc4cc(C(F)(F)F)ccc4F)cc3)cc2n1C.Cl` [GW692089], the “%Inh” value was determined as 0% in assay [1]; 30% in [2]; 0% in assay [3]; 0% in [4]; 20% in assay [5]; 0% in [6]. For the same compound, the “%Inh” value is listed as 4% in assay [7], 0% in assay [8], 0% in assay [9] and 10% in [10].

These data come from article PMC5540273 (PLoS ONE, 2017).
